Compound activity (PubChem BioAssay)
aGlu spleen mod – qHTS Assay for Inhibitors and Activators of Human alpha-Glucosidase From Spleen Homogenate | 240,000 tested, 0.006% active | Lysosomal alpha-glucosidase (Homo sapiens), P10253 | Potency, µM (series often up to 79.9 µM), inactives show at the top dose activity change, negative = inhibition, most hits filed as inhibitors | human spleen homogenate, 4-MU-alpha-glucoside fluorescence;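 further: 0% = enzyme with vehicle and -100% = no enzyme basal signal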
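Human spleen homogenate (1 ug) with 4-methylumbelliferyl-alpha-D-glucopyranoside (1 mM final) in 50 mM citrate/phosphate pH 5.0, 0.01% Tween-20; 40 min at 37 C. Stopped at pH 10; 4-MU fluorescence Ex 365/Em 440 nm; AC50 by Hill fit.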
GALK inh – qHTS Assay for Inhibitors of Human Galactokinase (GALK). Purified GALK, Kinase-Glo residual ATP luminescence. Potency, µM (titrated, usually from 57.5 µM), without a hit: at the top dose activity change, negative = inhibition, actives largely listed as inhibitors. 270,000 tested, 0.007% active. AID 1868, 2009
Target sequence (P51570 whole entry, looked up): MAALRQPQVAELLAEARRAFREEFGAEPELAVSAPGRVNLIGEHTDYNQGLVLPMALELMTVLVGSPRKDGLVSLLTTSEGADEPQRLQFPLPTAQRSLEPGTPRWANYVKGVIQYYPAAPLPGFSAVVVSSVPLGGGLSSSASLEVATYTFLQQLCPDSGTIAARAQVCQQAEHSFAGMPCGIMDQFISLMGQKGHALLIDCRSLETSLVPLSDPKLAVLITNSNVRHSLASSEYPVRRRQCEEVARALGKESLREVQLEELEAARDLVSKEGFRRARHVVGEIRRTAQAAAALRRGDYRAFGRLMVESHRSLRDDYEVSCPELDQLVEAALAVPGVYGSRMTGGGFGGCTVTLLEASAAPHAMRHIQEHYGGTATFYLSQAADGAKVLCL
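Kinase-Glo Plus luminescence measured ATP left after a 1 h room-temperature reaction. The reaction used 5 nM GALK, 100 uM galactose and 35 uM ATP at pH 8.0 (20 mM HEPES, 5 mM MgCl2, 60 mM NaCl, 1 mM DTT, 0.01% BSA).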
GAA inhib – qHTS Assay for Inhibitors of Human alpha-Glucosidase as a Potential Chaperone Treatment of Pompe Disease; Lysosomal alpha-glucosidase (Homo sapiens), P10253; purified human GAA, 4-MU-alpha-glucoside fluorescence; Potency, µM (series often up to 76.9 µM), without a hit: at the top dose activity change, negative = inhibition, hits mostly inhibitors; 200,000 tested, 0.005% active;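 further: plate controls were uninhibited enzyme wells for no effect and no-enzyme background for full effect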
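Read-out is 4-methylumbelliferone fluorescence (Ex 365/Em 440 nm) after NaOH/glycine stop at pH 10. Enzyme 4 nM, substrate 400 uM, pH 5.0 citrate buffer, 20 min room temperature; AC50 from Hill-equation concentration-response.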
PKM2 act – qHTS Assay for Activators of Human Muscle isoform 2 Pyruvate Kinase. 260,000 tested, 0.34% active. Potency, µM (top dose mostly 57.5 µM), for inactives: at the top dose activation, actives largely listed as activators. purified PKM2, Kinase-Glo ATP luminescence, activation; response scale: 0% is enzyme alone, no compound. Pyruvate kinase PKM (Homo sapiens), P14618; further: nearly all actives have a fitted effect of over 55% in size
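Purified hPK-M2 (>95%) run at intermediate activity with 0.1 mM ADP and 0.5 mM PEP in 50 mM imidazole pH 7.2, KCl, MgCl2; 1 h room temperature. ATP formed read by Kinase-Glo luminescence; normalized to uninhibited and no-enzyme controls.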
GAA glycogen – qHTS Assay for Inhibitors and Activators of Human alpha-Glucosidase Cleavage of Glycogen. AID 2100, 2009. recombinant GAA, glycogen substrate, Amplex Red glucose oxidase fluorescence. Lysosomal alpha-glucosidase (Homo sapiens), P10253. Potency, µM (titrated, usually from 76.4 µM), inactives show top-dose activity change, negative = inhibition, actives largely listed as inhibitors. 300,000 tested, 0.38% active;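 further: 0% = full enzyme reaction and -100% = no-enzyme basal signal; the screen sought inhibitors and activators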
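Natural-substrate format: glycogen cleavage by 4 nM human enzyme, glucose read by Amplex Red coupling (Ex 573, Em 610 nm). Normalized to enzyme and no-enzyme controls.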
Active calls of the source: *; u = inconclusive; x = no result given; [ ] = dose if it differs, or a comment. A selection: hits, their analogues and other compounds. The true share with any hit is near 0.63%. The call rests on the fitted dose curve; in most records, active means well fitted curve in the direction sought with a large enough effect; inconclusive means small, poorly fitted or top-dose-only effect, or another doubt; inactive means no such curve, though single readings can be large; an effect the other way counts as inactive or inconclusive. Unless noted, on the % scale 0 is the no-effect control and ±100 the full control effect; potency means the concentration at half of the fitted maximal effect.

SMILES	aGlu spleen mod	GALK inh	GAA inhib	PKM2 act	GAA glycogen
Cc1c(C(=O)N2CCOCC2)oc2c1-c1nn(CC(=O)NCc3cccc(Cl)c3)cc1CC2	x	x	x	x	5.2%[76.3 µM]
CN(C)S(=O)(=O)c1cc(NC(=O)CN2CCN(c3ccccc3)CC2)ccc1Cl	-25.1%	-2.2%	u	6.7%	-7.8%
CCOC(=O)c1c(C)n(-c2ccc(C)cc2)c2c(C(C(C)=O)C(=O)O)c(Br)c(O)c(O)c12 (centres undefined)	-8.4%	-4.3%	-4.3%	-1.9%	u
O=C(COc1ccc(Cl)cc1)Nc1ccc2nc(SCC(=O)N3CCCC3)sc2c1	x	x	x	x	5.5%[76.3 µM]
C/C(=C\C(=O)c1ccc(C)o1)Nc1ccc2c(c1)OCO2	-3.3%	2.3%	3.1%	1.5%	28.2µM*
Nc1ccc(Nc2ccccc2)c(S(=O)(=O)O)c1	-15.4%	-2.3%	-2.8%	0.9%	14.1µM*
Cc1ccc(C)c(S(=O)(=O)Nc2ccc(O)cc2)c1	-4.2%	0.0%	-1.4%	9.2%	12.5µM*
COCC(=O)N1c2nc(C(C)C)nn2C2(CCCCC2)[C@@H]2CCCC[C@@H]21	x	x	x	x	-4.5%[76.3 µM]
CC(C)C1Nc2c(O)cc(Cl)c([N+](=O)[O-])c2C2C=CCC21 (centres undefined)	-2.0%	1.7%	14.7%	1.3%	14µM*
C/C(O)=C\c1nc2ccccc2oc1=O	-1.0%	1.2%	-5.3%	-3.3%	10µM*
O=C(NC1CC1)C1=C[C@@H](c2csc3ccccc23)C[C@@H](OCCCCO)O1	1.8%	-0.8%	x	14.1µM*	-5.5%
Cc1nc(C#N)c(N/N=C/c2cccc(Cl)c2)o1	0.6%	x	-9.0%	-3.3%	31.6µM*
Cc1cccc(CCNc2ncnc3onc(-c4ccc(Cl)cc4)c23)c1	x	x	x	x	4.7%[76.3 µM]
CCN1C(=O)N/C(=C/c2ccc(C)o2)C1=O	13.0%	-0.6%	-7.0%	u	-15.1%
O=C(O)CCCCCN1C(=O)/C(=C\c2ccc(-c3ccc(Cl)cc3)o2)SC1=S	4.1%	x	x	31.6µM*	-0.2%
Cc1ccc(-c2cn3c(n2)sc2cc(C(=O)NC4CCCCC4)ccc23)cc1	x	x	x	x	-13.8%[76.3 µM]
Cc1ccccc1Nc1c(-c2ccc(N3CCOCC3)cc2)nc2ncccn12	5.7%	-1.6%	-1.4%	-3.0%	u
Cc1cccc(-n2nnnc2SCC(=O)Nc2cccc(S(N)(=O)=O)c2)c1	-1.9%	x	-3.6%	5.01µM*	1.4%
COc1ccccc1N1CCN(S(=O)(=O)c2c(C)sc3ncn(CC(=O)N(C)c4ccc(Cl)cc4)c(=O)c23)CC1	x	x	x	x	-3.5%[76.3 µM]
CC(=O)N1CCN(c2ccc(NCc3ccc(F)cc3)cc2)CC1	0.7%	1.9%	-4.1%[15.4 µM]	-1.2%	u
CCc1ccccc1NC(=O)C(=O)c1cc(C)n(-c2ccccc2F)c1C	x	x	x	x	1.7%[76.3 µM]
COC(=O)CCN(C1CCCCC1)S(=O)(=O)c1ccc(S(=O)(=O)N2CCCCC2)cc1	-4.7%	2.8%	-8.1%	28.2µM*	-9.1%
Oc1ccc(-c2csc(Nc3ncccn3)n2)cc1O	6.3%	5.9%	-2.9%	28.0%	7.03µM*
COc1cc(OC)c(NS(=O)(=O)c2c(C)nc3sc(C)cn3c2=O)cc1Cl	x	x	x	x	12.9%[76.3 µM]
Cn1c(=O)n(C)c2cc(S(=O)(=O)Nc3cc(Cl)ccc3O)ccc21	1.6%	-0.2%	13.1%	12.6µM*	13.5%
CC1CCC/C(=N/Nc2ccc([N+](=O)[O-])cc2[N+](=O)[O-])C1 (centres undefined)	1.8%	0.1%	-11.6%	-0.5%	15.7µM*
N#C/C(=C/c1ccc(N2CCOCC2)o1)c1ccc(Br)cc1	1.7%	-5.7%	-8.2%	14.1µM*	-29.7%
Cc1onc(-c2ccccc2)c1CNS(=O)(=O)c1cccc(Cl)c1	11.7%	-2.1%	-2.3%[15.4 µM]	31.6µM*	-7.8%
O=C(O)c1ccccc1C(=O)NNc1ccc(Cl)cc1Cl	2.1%	-3.7%	4.3%	-0.8%	15.8µM*
